In the library only some 4.6% were active in any assay of this set; here they are far more common.
D1 potentiator – potentiators of human D1 dopamine receptor | 0.036% of 360,000 active | AID 504651 | HEK293 TREx D1 cells, calcium flux, dopamine EC20 potentiation | potentiation, % at 10 µM; in the data active = potentiation above about 30%; note: 0% is about no effect
TRHR enhancer – allosterically enhances the human TRH receptor; AID 493056; enhancement, % at 2 µM; 0.66% of 360,000 active; TRHR cells, fluo-8 calcium fluorescence, EC20 TRH enhancement; P34981; in the data active = enhancement above about 30%; note: 0% is about no effect
Target sequence (P34981 whole entry, looked up): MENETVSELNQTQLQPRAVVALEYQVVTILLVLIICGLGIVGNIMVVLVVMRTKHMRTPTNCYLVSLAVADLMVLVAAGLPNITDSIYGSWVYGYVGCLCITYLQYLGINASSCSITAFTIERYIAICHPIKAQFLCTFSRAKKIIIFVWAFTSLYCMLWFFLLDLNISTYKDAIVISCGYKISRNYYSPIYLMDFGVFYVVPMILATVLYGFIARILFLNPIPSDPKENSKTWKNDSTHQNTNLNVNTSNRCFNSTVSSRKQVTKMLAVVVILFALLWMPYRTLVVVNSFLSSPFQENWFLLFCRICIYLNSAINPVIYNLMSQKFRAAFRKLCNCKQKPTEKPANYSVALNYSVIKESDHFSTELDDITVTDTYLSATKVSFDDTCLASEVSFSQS
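TRHR-expressing cells loaded with fluo-8 calcium dye were read kinetically (ex 480/em 530) during compound addition, then stimulated with an EC20 of TRH (10 nM final). Enhancement of the Gq-mediated intracellular calcium response was scored.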
D1 antagonist – blocks dopamine activation of the human D1 receptor; P21728; HEK293 TREx D1 cells, calcium flux, dopamine EC80; active compounds read low; activity change, negative = inhibition, % at 10 µM; 3.2% of 360,000 active; AID 504652; in the data active = activity change below about -30%; note: % is set by controls: 0 for no effect and ±100 for the full control effect
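Allosteric or orthosteric antagonism assessed as attenuation of the calcium response to EC80 dopamine, added 180 s after compound, in induced HEK293 Trex D1 cells loaded with no-wash calcium dye.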
D1 ag – activates the human D1 dopamine receptor | P21728 | HEK293 T-REx D1 cells, calcium flux, agonist mode | activation, % at 2 µM | 1% of 360,000 active | AID 504660; note: 0% is about no effect
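Inducible HEK293 T-REx D1 cells, force-coupled to calcium signalling, were plated at 4000 cells/well with tetracycline and held overnight at 30 C. After no-wash calcium dye loading, compound-evoked calcium rise over 180 s flagged agonists.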
TRHR agonist – TRH receptor (human) agonism; TRHR cells, calcium flux fluo-8, FDSS agonist mode; activation, % at 2 µM; 0.18% of 360,000 active; note: 0% is about no effect
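TRHR-expressing cells, plated overnight in medium with 10% serum, were loaded with fluo-8 calcium dye at room temperature. After a 10 s baseline, library compound was pin-added and calcium release was recorded kinetically (ex 480/em 530) as agonist response.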
The depositor's hits bear a star. Cut-off read from the data, not from the text of the source, unless noted: active = activation above about 30%; inactive = the rest.

Results for O=c1c(O)c(-c2cccs2)oc2ccc(Cl)cc12 ?
D1 potentiator: -14; TRHR enhancer: 77*; D1 antagonist: 53; D1 ag: 385*; TRHR agonist: 168*

Results for CCOC(=O)/C(C#N)=C\c1ccc(CC)s1 ?
D1 potentiator: 5; TRHR enhancer: 6; D1 antagonist: 2; D1 ag: -1; TRHR agonist: 0

Results for COc1cc(C)nc(-c2csc(C)n2)n1 ?
D1 potentiator: 0; TRHR enhancer: 31*; D1 antagonist: -3; D1 ag: 1; TRHR agonist: -1

What do the screens show for `NS(=O)(=O)c1ccc(NC(=S)N2CCN(c3cccc(Cl)c3)CC2)cc1`?
D1 potentiator: -3; TRHR enhancer: -1; D1 antagonist: -8; D1 ag: 4; TRHR agonist: 0

What do the screens show for `CCn1c2c(c(=O)n3ncc(C(=O)N4CCN(c5ccc(Cl)cc5)CC4)c13)CN(Cc1ccc(OC)cc1)CC2`?
D1 potentiator: -3; TRHR enhancer: 1; D1 antagonist: -46*; D1 ag: 10; TRHR agonist: 0

What do the screens show for `COc1ccccc1OCCSc1nc2ccc([N+](=O)[O-])cc2s1`?
D1 potentiator: -14; TRHR enhancer: -5; D1 antagonist: -57*; D1 ag: 3; TRHR agonist: 0

What do the screens show for `O=C(CSc1nnc(Cn2c(=O)sc3ccccc32)n1-c1ccccc1)NCc1ccco1`?
D1 potentiator: -4; TRHR enhancer: 40*; D1 antagonist: -1; D1 ag: 0; TRHR agonist: 0

How did C/C(=N\OC(=O)c1ccc(Cl)cc1)c1nccs1 do in these assays?
D1 potentiator: -13; TRHR enhancer: 4; D1 antagonist: -32*; D1 ag: 1; TRHR agonist: 0

How did O=C(NNC(=O)C1CC2CCC1C2)c1sc2ccccc2c1Cl (stereo not given) do in these assays?
D1 potentiator: -5; TRHR enhancer: -6; D1 antagonist: -34*; D1 ag: 3; TRHR agonist: -1

What do the screens show for `O=S(=O)(c1c(Cl)sc(Cl)c1Br)N1CCCC1`?
D1 potentiator: -1; TRHR enhancer: -5; D1 antagonist: 10; D1 ag: 2; TRHR agonist: 0

Results for Nc1nc2ccc(N3CCOCC3)cc2s1 ?
D1 potentiator: -3; TRHR enhancer: 1; D1 antagonist: -34*; D1 ag: 1; TRHR agonist: 0

Results for CC1CN(C(=S)Nc2ccccc2C(F)(F)F)CC(C)O1 (stereo not given) ?
D1 potentiator: -1; TRHR enhancer: 4; D1 antagonist: -34*; D1 ag: 2; TRHR agonist: 0

What do the screens show for `O=C1C2C(c3cccc(/C=C/c4ccccc4)c3)CC=CC2C(c2ccc3ccccc3c2)N1Cc1ccccc1` (stereo not given)?
D1 potentiator: -2; TRHR enhancer: -2; D1 antagonist: -42*; D1 ag: 5; TRHR agonist: 0

What do the screens show for `CCCN(Cc1nnc(-c2ccccc2Cl)o1)C(=O)c1cc2ccccc2o1`?
D1 potentiator: -4; TRHR enhancer: -14; D1 antagonist: -31*; D1 ag: 12; TRHR agonist: -1

How did Cc1ccc(C(=O)/C=C/c2ccccc2)o1 do in these assays?
D1 potentiator: 4; TRHR enhancer: 4; D1 antagonist: 3; D1 ag: 0; TRHR agonist: -1

Results for COc1cccc(-c2nnc(SCN3C(=O)c4ccccc4C3=O)n2C)c1 ?
D1 potentiator: -7; TRHR enhancer: 3; D1 antagonist: -4; D1 ag: 0; TRHR agonist: -1

How did Cn1c(=O)cc(SCC(=O)Nc2cccc(C#N)c2)c2ccc(Cl)cc21 do in these assays?
D1 potentiator: 3; TRHR enhancer: 2; D1 antagonist: 12; D1 ag: -1; TRHR agonist: 0

How did O=[N+]([O-])c1ccc(NCc2ccccc2)nc1 do in these assays?
D1 potentiator: -11; TRHR enhancer: -1; D1 antagonist: -35*; D1 ag: 4; TRHR agonist: -1

What do the screens show for `CSc1ccc(CCNC(=O)C2CCCN(S(=O)(=O)N3CCOCC3)C2)cc1` (stereo not given)?
D1 potentiator: 1; TRHR enhancer: -1; D1 antagonist: -17; D1 ag: 4; TRHR agonist: 0

Source: PubChem BioAssay (National Center for Advancing Translational Sciences (NCATS))
